Results from PubChem BioAssay (NCATS).
Records with an inconclusive call do not appear. Activity calls are given as the source filed them. Calls come from the whole dose curve; as a rule, active = well fitted inhibition curve with a large enough effect; inconclusive = small, poorly fitted or top-dose-only effect; inactive = flat fitted curve, though single readings scatter.

Legend:
[1] = qHTS profiling for inhibitors of Plasmodium falciparum proliferation (AID 504749);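 for activity, negative = inhibition: 0% = DMSO vehicle and full inhibition = artemisinin control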; for all read-outs here: nearly all actives have a fitted effect of over 60% in size; conditions: P. falciparum in erythrocytes, SYBR Green DNA, 72 h; for activity, negative = inhibition: at 28.7 µM (top of the series)
Method in brief: (§1)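 Each compound contacts P. falciparum-infected red blood cells for 72 h at 37 C; lysis buffer (Tris, EDTA, saponin, Triton X, SYBR Green I) is added and fluorescence measured next morning; values normalized to controls.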

3D7 = assay: as above; conditions: P. falciparum in erythrocytes, SYBR Green DNA, 72 h; series mostly up to 28.7 µM
Method in brief: as §1

AA1029 = assay: as above; conditions: P. falciparum in erythrocytes, SYBR Green DNA, 72 h; series mostly up to 28.7 µM
Method in brief: as §1

AS120 = assay: as above; conditions: P. falciparum in erythrocytes, SYBR Green DNA, 72 h; series mostly up to 28.7 µM
Method in brief: as §1

ATS189 = assay: as above; conditions: P. falciparum in erythrocytes, SYBR Green DNA, 72 h; series mostly up to 28.7 µM
Method in brief: as §1

ATS95 = assay: as above; conditions: P. falciparum in erythrocytes, SYBR Green DNA, 72 h; series mostly up to 28.7 µM
Method in brief: as §1

C2A = assay: as above; conditions: P. falciparum in erythrocytes, SYBR Green DNA, 72 h; series mostly up to 28.7 µM
Method in brief: as §1

CP185 = assay: as above; conditions: P. falciparum in erythrocytes, SYBR Green DNA, 72 h; series mostly up to 28.7 µM
Method in brief: as §1

CP191 = assay: as above; conditions: P. falciparum in erythrocytes, SYBR Green DNA, 72 h; series mostly up to 28.7 µM
Method in brief: as §1

CP194 = assay: as above; conditions: P. falciparum in erythrocytes, SYBR Green DNA, 72 h; series mostly up to 28.7 µM
Method in brief: as §1

CP201 = assay: as above; conditions: P. falciparum in erythrocytes, SYBR Green DNA, 72 h; series mostly up to 28.7 µM
Method in brief: as §1

CP203 = assay: as above; conditions: P. falciparum in erythrocytes, SYBR Green DNA, 72 h; series mostly up to 28.7 µM
Method in brief: as §1

CP211 = assay: as above; conditions: P. falciparum in erythrocytes, SYBR Green DNA, 72 h; series mostly up to 28.7 µM
Method in brief: as §1

CP215 = assay: as above; conditions: P. falciparum in erythrocytes, SYBR Green DNA, 72 h; series mostly up to 28.7 µM
Method in brief: as §1

CP217 = assay: as above; conditions: P. falciparum in erythrocytes, SYBR Green DNA, 72 h; series mostly up to 28.7 µM
Method in brief: as §1

CP237 = assay: as above; conditions: P. falciparum in erythrocytes, SYBR Green DNA, 72 h; series mostly up to 28.7 µM
Method in brief: as §1

CP238 = assay: as above; conditions: P. falciparum in erythrocytes, SYBR Green DNA, 72 h; series mostly up to 28.7 µM
Method in brief: as §1

CP247 = assay: as above; conditions: P. falciparum in erythrocytes, SYBR Green DNA, 72 h; series mostly up to 28.7 µM
Method in brief: as §1

CP192 = assay: as above; conditions: P. falciparum in erythrocytes, SYBR Green DNA, 72 h; series mostly up to 28.7 µM
Method in brief: as §1

7G8 = assay: as above; conditions: P. falciparum in erythrocytes, SYBR Green DNA, 72 h; series mostly up to 28.7 µM
Method in brief: as §1
Potency is the fitted concentration of half-maximal effect.

O=C(O)CCC/C=C\C[C@@H]1[C@@H](/C=C/[C@@H](O)COc2cccc(C(F)(F)F)c2)[C@H](O)C[C@@H]1O
inactive: activity, negative = inhibition ([1]; parasite line A) -5.12% | activity, negative = inhibition ([1]; parasite line B) -7.34% | Potency (3D7) | Potency (AA1029) | Potency (AS120) | Potency (ATS189) | Potency (ATS95) | Potency (C2A) | Potency (CP185) | Potency (CP191) | Potency (CP194) | Potency (CP201) | Potency (CP203) | Potency (CP211) | Potency (CP215) | Potency (CP217) | Potency (CP237) | Potency (CP238) | Potency (CP247)

O=C(CCCN1CCN2CCCC2C1)c1ccc(F)cc1 (stereo unspecified)
active: Potency (CP237) 10 µM
inactive: activity, negative = inhibition ([1]; parasite line A) 12% | activity, negative = inhibition ([1]; parasite line B) 7.07% | Potency (3D7) | Potency (AS120) | Potency (C2A) | Potency (CP185) | Potency (CP191) | Potency (CP192) | Potency (CP201) | Potency (CP203) | Potency (CP215) | Potency (CP217) | Potency (CP247)

CSc1nc2cc(Oc3cccc(Cl)c3Cl)c(Cl)cc2[nH]1
active: Potency ([1]; parasite line A) 3.98 µM | Potency ([1]; parasite line B) 11.2 µM | Potency (7G8) 8.91 µM | Potency (AA1029) 11.2 µM | Potency (AS120) 11.2 µM | Potency (ATS189) 6.31 µM | Potency (ATS95) 8.91 µM | Potency (CP185) 11.2 µM | Potency (CP191) 3.98 µM | Potency (CP194) 13.5 µM | Potency (CP201) 10.7 µM | Potency (CP211) 10.7 µM | Potency (CP215) 9.53 µM | Potency (CP217) 3.98 µM | Potency (CP237) 11.2 µM | Potency (CP238) 8.91 µM | Potency (CP247) 3.16 µM

Oc1cccc(O)c1O
inactive: activity, negative = inhibition ([1]; parasite line A) -26.1% | activity, negative = inhibition ([1]; parasite line B) -8.69% | Potency (AA1029) | Potency (ATS95) | Potency (C2A) | Potency (CP185) | Potency (CP217) | Potency (CP238)

CC(C)OC(=O)Nc1ccc2nc(-c3cscn3)[nH]c2c1
inactive: activity, negative = inhibition ([1]; parasite line A) 1.15% | activity, negative = inhibition ([1]; parasite line B) -9.28% | Potency (3D7) | Potency (AA1029) | Potency (AS120) | Potency (ATS189) | Potency (ATS95) | Potency (CP185) | Potency (CP191) | Potency (CP192) | Potency (CP194) | Potency (CP201) | Potency (CP203) | Potency (CP211) | Potency (CP215) | Potency (CP217) | Potency (CP237) | Potency (CP238)

CC1CCC(NC(=O)N(CCCl)N=O)CC1 (stereo unspecified)
inactive: activity, negative = inhibition ([1]; parasite line A) 9.36% | activity, negative = inhibition ([1]; parasite line B) 3.89% | Potency (3D7) | Potency (AA1029) | Potency (AS120) | Potency (ATS189) | Potency (ATS95) | Potency (C2A) | Potency (CP185) | Potency (CP191) | Potency (CP192) | Potency (CP194) | Potency (CP201) | Potency (CP203) | Potency (CP211) | Potency (CP215) | Potency (CP217) | Potency (CP237) | Potency (CP238) | Potency (CP247)

COc1ccccc1N1CCN(CCCC(=O)c2ccc(F)cc2)CC1
inactive: activity, negative = inhibition ([1]; parasite line A) -16.2% | activity, negative = inhibition ([1]; parasite line B) 9.5% | Potency (3D7) | Potency (AA1029) | Potency (AS120) | Potency (ATS189) | Potency (ATS95) | Potency (C2A) | Potency (CP185) | Potency (CP192) | Potency (CP194) | Potency (CP201) | Potency (CP203) | Potency (CP211) | Potency (CP215) | Potency (CP217) | Potency (CP237) | Potency (CP238) | Potency (CP247)

CC/C=C\C/C=C\C/C=C\CCCCCCCC(=O)O
inactive: activity, negative = inhibition ([1]; parasite line A) -1.47% | activity, negative = inhibition ([1]; parasite line B) -1.74% | Potency (3D7) | Potency (AA1029) | Potency (AS120) | Potency (ATS189) | Potency (C2A) | Potency (CP185) | Potency (CP192) | Potency (CP194) | Potency (CP201) | Potency (CP203) | Potency (CP211) | Potency (CP215) | Potency (CP217) | Potency (CP237) | Potency (CP238) | Potency (CP247)

C[C@@](Cc1ccc(O)c(O)c1)(NN)C(=O)O
inactive: activity, negative = inhibition ([1]; parasite line A) -19.2% | activity, negative = inhibition ([1]; parasite line B) -6.85% | Potency (3D7) | Potency (ATS189) | Potency (ATS95) | Potency (C2A) | Potency (CP185) | Potency (CP191) | Potency (CP192) | Potency (CP194) | Potency (CP201) | Potency (CP211) | Potency (CP215) | Potency (CP217) | Potency (CP238) | Potency (CP247)

C#C[C@]1(O)CC[C@@H]2[C@H]3CCC4=CC(=O)CC[C@H]4[C@H]3C(=C)C[C@@]21CC
inactive: Potency (AA1029) | Potency (AS120) | Potency (ATS189) | Potency (ATS95) | Potency (C2A) | Potency (CP185) | Potency (CP238)
active: Potency (CP192) 0.379 µM | Potency (CP194) 0.536 µM | Potency (CP201) 0.478 µM | Potency (CP211) 0.478 µM | Potency (CP215) 0.478 µM
